Test results published in PubChem BioAssay (NCATS).
Results filed as inconclusive are left out. Where a call stands in place of a potency, no number is given. Activity calls are given as the source filed them. The call rests on the fitted dose curve; in most records, active means well fitted inhibition curve with a large enough effect; inconclusive means small, poorly fitted or top-dose-only effect; inactive means no such curve, though single readings can be large or run the other way.

Test: qHTS assay for measurement of the activity of small molecule inhibitors on Zika virus induced Caspase-3 activity in human iPSC derived neural progenitor cells (hNPCs) (AID 1224857); further: nearly all actives have a fitted effect of over 65% in size
Conditions: hNPCs ZIKV-induced caspase-3/7, Caspase-Glo luminescence, 6 h; series mostly up to 45.7 µM
Description: National Center for Advancing Translational Sciences [NCATS]
Johns Hopkins University School of Medicine
Increase in the Caspase-3 activity indicates an activation of apoptosis cell death pathway caused by Zika virus infection in certain types of neuronal cells including human neural progenitor cells (hNPCs), astrocytes, and astrocytoma cell line (SNB-19). This cell-based caspase-3 activity assay measures the increased caspase-3 activity in the human iPSC derived neural progenitor cells (hNPCs) after a 6-hour Zika virus infection with a luminescence readout. A decrease in the luminescence signal in this assay by small molecule treatment indicates an inhibitory effect of that small molecule on the Zika virus induced caspase-3 activity that may correlate with its effect on reduction of Zika virus caused cell death.
The medium for hNPCs consists of DMEM/F12, N2 supplement (ThermoFisher, Cat.# 17502048), NEAA (ThermoFisher, Cat. # 11140050), 2 ug/ml heparin, 2 uM cyclopamine, and B27 (ThermoFisher, Cat. # 17504044). A Caspase-Glo 3/7 assay kit (catalog number G8092; Promega, Madison, WI) was used to detect caspase-3 activity induced by Zika virus infection in human cells. The reagent mixture was reconstituted as described in the protocol from the manufacturer. Polystyrene tissue culture treated and PDL coated white plates were obtained from Greiner Bio-One (Monroe, NC). Cells were seeded in 384- or 1536-well assay plates and cultured at 37 C with 5% CO2 for 16 to 20 hours. The typical cell seeding density in the 1536-well plate assay is 350 cells/well in 3 ul medium for hNPCs in tissue culture treated plates. Compounds were added to cells and incubated for one hour before addition of ZIKV solution to cells (2 FFU/cell). After incubation at 37 C with 5% CO2 for 6 hours, the reagent mixture of Caspase-Glo 3/7 assay kit was added to each well, followed by incubation at room temperature for 30 minutes. The luminescence intensity of the assay plates was measured using a ViewLux plate reader (PerkinElmer). Data were normalized by using the cell-containing wells without ZIKV as a negative control (0% induction of caspase 3/7 activity) and wells containing ZIKV infected cells (Caspase-3 activity induced) as a positive control (100% induction of caspase 3 activity). The percentage inhibitions of the increased Caspase-3 activity by small molecule inhibitors were then calculated.
Potency means the concentration at half of the fitted maximal effect.

Row | SMILES | Potency
1 | COc1cc(Oc2ccnc3cc(OC)c(OC)cc23)ccc1NC(=O)NC(C)c1nccs1 (stereo not given) | inactive
2 | N[C@@H]1CONC1=O | inactive
3 | CC(C=CC1=C(C)CCCC1(C)C)=CC=CC(C)=CC(=O)O | inactive
4 | NCCc1ccc(O)c(O)c1 | inactive
5 | CCOc1cc(C=C2C(=O)N(c3ccccc3)N=C2C)cc(Cl)c1OCC(=O)OC | inactive
6 | CC(C[N+](C)(C)C)OC(N)=O (stereo not given) | inactive
7 | CCCc1nc2c(C)cc(-c3nc4ccccc4n3C)cc2n1Cc1ccc(-c2ccccc2C(=O)O)cc1 | inactive
8 | O=C(NOC[C@H](O)CO)c1ccc(F)c(F)c1Nc1ccc(I)cc1F | inactive
9 | CCOC(=O)N1CCC(=C2c3ccc(Cl)cc3CCc3cccnc32)CC1 | inactive
10 | Cn1cc(-c2ccc3nnc(C(F)(F)c4ccc5ncccc5c4)n3n2)cn1 | inactive
11 | Cc1c(C)c2c(c(C)c1O)CCC(C)(COc1ccc(CC3SC(=O)NC3=O)cc1)O2 (stereo not given) | inactive
12 | CC(C)(N)C(=O)N[C@H](COCc1ccccc1)C(=O)N1CCC2(CC1)CN(S(C)(=O)=O)c1ccccc12 | inactive
13 | COc1ccc(-c2ccc3c(N4CCOC[C@H]4C)nc(N4CCOC[C@H]4C)nc3n2)cc1CO | inactive
14 | COc1cc(F)c(F)c(Nc2ccc(I)cc2F)c1NS(=O)(=O)C1(C[C@H](O)CO)CC1 | inactive
15 | CCOc1cc(N2CCC(O)CC2)ccc1Nc1ncc2c(n1)N(C)c1ccccc1C(=O)N2C | inactive
16 | CN(C)c1ccc(C2Nc3ccc4ccccc4c3C3=C2C(=O)CC(C)(C)C3)cc1Br (stereo not given) | inactive
17 | Nc1nccc(-c2ccc3noc(-c4ccc(Cl)cc4)c3c2)n1 | inactive
18 | Nc1ccc(S(=O)(=O)Nc2ccnn2-c2ccccc2)cc1 | inactive
19 | Nc1nc2ccc(OC(F)(F)F)cc2s1 | inactive
20 | O=C1[C@H](Cc2ccc(O)cc2)N2C(=O)CCN(C(=O)NCc3ccccc3)[C@H]2CN1Cc1cccc2ccccc12 | inactive

Row | SMILES | Potency
21 | Cc1cn[nH]c1 | inactive
22 | COc1ccc(CC2=NN3C([C@@H](CCc4ccccc4)[C@@H](C)O)=NC(C)C3C(=O)N2)cc1OC (stereo not given in full) | 9.35 µM (active)
23 | CC[C@H](Nc1ncnc2nc[nH]c12)c1nc2cccc(F)c2c(=O)n1-c1ccccc1 | inactive
24 | CC(C)(C)NCC(O)c1ccc(O)c(CO)c1 (stereo not given) | inactive
25 | Cn1cnc2c(F)c(Nc3ccc(Br)cc3Cl)c(C(=O)NOCCO)cc21 | inactive
26 | CCCc1nn(C)c2c(=O)[nH]c(-c3cc(S(=O)(=O)N4CCN(C)CC4)ccc3OCC)nc12 | inactive
27 | CCn1c(-c2nonc2N)nc2c(C#CC(C)(C)O)ncc(OC[C@H]3CCCNC3)c21 | inactive
28 | Cc1n[nH]c(C)c1Cc1sc2c(c1C(=O)N1C[C@H](O)CO1)c(=O)n(C)c(=O)n2CC(C)C | inactive
29 | COc1ccc2nc(S(=O)Cc3ncc(C)c(OC)c3C)[nH]c2c1 (stereo not given) | inactive
30 | Oc1cccc(-c2nc(N3CCOCC3)c3oc4ncccc4c3n2)c1 | inactive
31 | CC(=O)Oc1ccccc1C(=O)O | inactive
32 | COc1ccc(-c2c(-c3ccc(O)cc3O)n[nH]c2C)cc1 | inactive
33 | OCCn1cc(-c2cnc3nnn(Cc4ccc5ncccc5c4)c3n2)cn1 | inactive
34 | O=C(O)[C@@H](c1ccc(OCc2ccc3ccccc3n2)cc1)C1CCCC1 | 16.6 µM (active)
35 | Cc1ccnc(NS(=O)(=O)c2ccc(NC(=O)Nc3ccc(S(=O)(=O)Nc4nccc(C)n4)cc3)cc2)n1 | inactive
36 | Fc1ccc(Cl)cc1-c1nc(Nc2ccncc2)c2nccnc2n1 | inactive
37 | NC[C@H](O)c1ccc(O)c(O)c1 | inactive
38 | CC(C)(C)OC(=O)CN(Cc1ccc(Cl)cc1)Cc1ccc([N+](=O)[O-])s1 | 10.5 µM (active)
39 | NC(=O)c1cnccn1 | inactive
40 | Cc1cc(-c2ccc(CC(=O)Nc3ccc(-c4cccnc4)cc3)cc2)ccn1 | inactive
